More than one record can exist for a structure, and the calls need not agree. The source made the active and inactive calls. How the source made its calls: active means hit-call score of the fitted dose curve at least 0.9, where 1 is the maximum; inactive means score below 0.9.

We go through 7 molecules from PubChem BioAssay (EPA / NIEHS).

Read-out in test [1]: Urokinase-type plasminogen activator receptor (uPAR), PLAUR (gene 5329)
Briefly: BSK_4H_uPAR: BioMAP Diversity Plus: 4H Assay for Urokinase-type plasminogen activator receptor (uPAR) Biomarker Activity (AID 2283030). The settings on record: primary human endothelial cells (HUVEC); actives raise or lower the signal. The procedure, abridged: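 Endpoint derived via bidirectional curve fitting against DMSO baseline; readout was ELISA detection of uPAR on umbilical vein endothelial cells at 24 h post-treatment, with SRB-stained parallel cultures assessing cytotoxicity.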

Read-out in test [2]: Vascular endothelial growth factor receptor 2 (Homo sapiens) (UniProt P35968)
Nature of the test: BSK_4H_VEGFRII: BioMAP Diversity Plus: 4H Assay for Vascular endothelial growth factor receptor 2 (VEGFR2) Biomarker Activity (AID 2283031).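 On AC50: cell-surface VEGFR2 protein level quantified by ELISA.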 The settings on record: primary human endothelial cells (HUVEC); actives raise or lower the signal. Put shortly: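 In this multiplexed HUVEC system, biomarker ELISA was performed after 24 h chemical exposure. Parallel SRB staining (TCA fixation, 560 nm) tracked cytotoxicity; DMSO served as baseline.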

Read-out in test [3]: Vascular cell adhesion molecule 1 (VCAM1), VCAM1 (gene 7412)
Briefly: BSK_4H_VCAM1: BioMAP Diversity Plus: 4H Assay for Vascular cell adhesion molecule 1 (VCAM1) Biomarker Activity (AID 2283033).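 On outcome: cell-surface VCAM-1 protein measured by ELISA.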 To be noted: primary human endothelial cells (HUVEC); actives raise or lower the signal. The procedure, abridged: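 ELISA read-out of VCAM-1 on human umbilical vein endothelium 24 hours after chemical dosing; gain or loss of signal was fitted relative to DMSO, with sulforhodamine B staining of parallel cultures flagging overt cytotoxicity.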

Read-out in test [4]: Interferon-gamma inducible Protein 10 (IP10), CXCL10 (gene 3627)
Nature of the test: BSK_BE3C_IP10: BioMAP Diversity Plus: BE3C Assay for Interferon-gamma inducible Protein 10 (IP10) Biomarker Activity (AID 2283034). The settings on record: primary human bronchial epithelial cells; actives raise or lower the signal. The procedure, abridged: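 Chemical is dosed onto human lung bronchial epithelial primary cells, cultures are incubated 24 h, and IP-10 is then quantified by ELISA. Gain or loss of signal is fitted in both directions relative to DMSO.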

Read-out in test [5]: Monokine induced gamma interferon (MIG), CXCL9 (gene 4283)
Briefly: BSK_BE3C_MIG: BioMAP Diversity Plus: BE3C Assay for Monokine induced gamma interferon (MIG) Biomarker Activity (AID 2283035).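 Further: MIG protein measured by ELISA in BE3C cultures after 24 h of dosing.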 To be noted: primary human bronchial epithelial cells; actives raise or lower the signal. The procedure, abridged: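 MIG level was determined by ELISA after 24 h chemical treatment of primary human bronchial epithelial cells. Values were fitted bidirectionally with DMSO as the negative control and activity baseline.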

Read-out in test [6]: Transforming growth factor beta 1 (TGFb1), TGFB1 (gene 7040)
Nature of the test: BSK_BE3C_TGFb1: BioMAP Diversity Plus: BE3C Assay for Transforming growth factor beta 1 (TGFb1) Biomarker Activity (AID 2283036;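 further: TGF-b1 protein level measured by ELISA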). To be noted: primary human bronchial epithelial cells; actives raise or lower the signal. The procedure, abridged: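 Primary human lung bronchial epithelial cells; compound exposure 24 h; TGF-b1 by ELISA; bidirectional fit, DMSO baseline. Parallel SRB total-protein staining for cytotoxicity.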

Read-out in test [7]: Plasminogen activator inhibitor-1 (PAI1), SERPINE1 (gene 5054)
Nature of the test: BSK_BE3C_PAI1: BioMAP Diversity Plus: BE3C Assay for Plasminogen activator inhibitor-1 (PAI1) Biomarker Activity (AID 2283037). To be noted: primary human bronchial epithelial cells; actives raise or lower the signal. Put shortly:
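Primary human lung bronchial epithelial cells; chemical dosing; 24 h; PAI-1 measured by ELISA; bidirectional fit referenced to DMSO as negative control.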

Read-out in test [8]: urokinase plasminogen activator (uPA), PLAU (gene 5328)
Briefly: BSK_BE3C_uPA: BioMAP Diversity Plus: BE3C Assay for urokinase plasminogen activator (uPA) Biomarker Activity (AID 2283038).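 Further: uPA protein level quantified by ELISA in cell cultures; uPA read one day after compound addition.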 To be noted: primary human bronchial epithelial cells; actives raise or lower the signal. The procedure, abridged:
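Using confluent primary human lung bronchial epithelial cultures, we dosed chemicals, waited 24 h, then ran a uPA ELISA, fitting bidirectionally against DMSO.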

Read-out in test [9]: Urokinase-type plasminogen activator receptor (uPAR), PLAUR (gene 5329)
Briefly: BSK_BE3C_uPAR: BioMAP Diversity Plus: BE3C Assay for Urokinase-type plasminogen activator receptor (uPAR) Biomarker Activity (AID 2283039).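 Further: uPAR protein level measured by ELISA on the cells; cells exposed to compound for one day before measurement.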 To be noted: primary human bronchial epithelial cells; actives raise or lower the signal. The procedure, abridged:
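Human bronchial epithelial primary cells; chemical exposure 24 h; uPAR by ELISA; bidirectional fit vs DMSO control.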

Read-out in test [10]: Interleukin-6 (IL6), IL6 (gene 3569)
Nature of the test: BSK_CASM3C_IL6: BioMAP Diversity Plus: CASM3C Assay for Interleukin-6 (IL6) Biomarker Activity for (AID 2283040). To be noted: primary human coronary artery smooth muscle cells; actives raise or lower the signal.

Read-out in test [11]: Tissue plasminogen activator (tPA), PLAT (gene 5327)
Briefly: BSK_BE3C_tPA: BioMAP Diversity Plus: BE3C Assay for Tissue plasminogen activator (tPA) Biomarker Activity (AID 2283041).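 On outcome: tPA level quantified by ELISA one day after compound addition.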 The settings on record: primary human bronchial epithelial cells; actives raise or lower the signal. The procedure, abridged: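 Primary human lung bronchial epithelial cultures receive test chemical; after 24 h, tPA is quantified by ELISA, and gain or loss of signal is fitted bidirectionally relative to DMSO baseline.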

Read-out in test [12]: Interleukin-8 (IL8), CXCL8 (gene 3576)
Briefly: BSK_CASM3C_IL8: BioMAP Diversity Plus: CASM3C Assay for Interleukin-8 (IL8) Biomarker Activity (AID 2283042).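 Further: IL-8 protein level quantified by ELISA.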 The settings on record: primary human coronary artery smooth muscle cells; actives raise or lower the signal.

Read-out in test [13]: Human Leukocyte Antigen - DR isotype (HLADR), HLA-DRA (gene 3122)
Nature of the test: BSK_CASM3C_HLADR: BioMAP Diversity Plus: CASM3C Assay for Human Leukocyte Antigen - DR isotype (HLADR) Biomarker Activity (AID 2283043).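 Further: cell-surface HLA-DR protein level quantified by ELISA.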 The settings on record: primary human coronary artery smooth muscle cells; actives raise or lower the signal.

Read-out in test [14]: Macrophage colony-stimulating factor (MCSF), CSF1 (gene 1435)
Nature of the test: BSK_CASM3C_MCSF: BioMAP Diversity Plus: CASM3C Assay for Macrophage colony-stimulating factor (MCSF) Biomarker Activity (AID 2283044).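 Further: M-CSF protein amount quantified by ELISA after 24 h exposure.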 To be noted: primary human coronary artery smooth muscle cells; actives raise or lower the signal.

Read-out in test [15]: Low-density lipoprotein receptor (LDLR), LDLR (gene 3949)
Briefly: BSK_CASM3C_LDLR: BioMAP Diversity Plus: CASM3C Assay for Low-density lipoprotein receptor (LDLR) Biomarker Activity (AID 2283045).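 Further: LDLR protein level on the cell surface quantified by ELISA.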 The settings on record: primary human coronary artery smooth muscle cells; actives raise or lower the signal.

Read-out in test [16]: Monocyte Chemoattractant Protein-1 (MCP1), CCL2 (gene 6347)
Briefly: BSK_CASM3C_MCP1: BioMAP Diversity Plus: CASM3C Assay for Monocyte Chemoattractant Protein-1 (MCP1) Biomarker Activity (AID 2283046).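 Further: MCP-1 level quantified by ELISA 24 h after dosing.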 To be noted: primary human coronary artery smooth muscle cells; actives raise or lower the signal.

The nature of test [17]: BSK_CASM3C_Proliferation: Cell Proliferation Assessment in the BioMAP Diversity Plus: CASM3C Assay (AID 2283047).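 Further: sulforhodamine B total protein stain as relative cell number at 560 nm; sub-confluent cells exposed 48 h before staining; fitted both ways against DMSO so gain or loss of cell number.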 To be noted: primary human coronary artery smooth muscle cells.
Read-out in test [18]: Monokine induced gamma interferon (MIG), CXCL9 (gene 4283)
Briefly: BSK_CASM3C_MIG: BioMAP Diversity Plus: CASM3C Assay for Monokine induced gamma interferon (MIG) Biomarker Activity (AID 2283048).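 Further: MIG protein level measured by ELISA.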 To be noted: primary human coronary artery smooth muscle cells; actives raise or lower the signal.

Read-out in test [19]: serum amyloid A (SAA), SAA1 (gene 6288)
Briefly: BSK_CASM3C_SAA: BioMAP Diversity Plus: CASM3C Assay for serum amyloid A (SAA) Biomarker Activity (AID 2283049).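 Further: SAA protein level quantified by ELISA.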 To be noted: primary human coronary artery smooth muscle cells; actives raise or lower the signal.

Read-out in test [20]: Human Leukocyte Antigen - DR isotype (HLADR), HLA-DRA (gene 3122)
Briefly: BSK_BE3C_HLADR: BioMAP Diversity Plus: BE3C Assay for Human Leukocyte Antigen - DR isotype (HLADR) Biomarker Activity (AID 2283032). To be noted: primary human bronchial epithelial cells; actives raise or lower the signal. The procedure, abridged: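 ELISA read-out of HLA-DR on human lung bronchial epithelial primary cells, measured 24 h post-dosing. Both increases and decreases were scored relative to DMSO vehicle.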

For the molecule `CCCCC(CC)COP(=O)(Oc1ccccc1)Oc1ccccc1` (stereo unspecified), the AC50 (as a rule, the concentration giving half of the maximal activity seen) was 20 µM (active) in test [1]; 10.4 µM (active) in [2]; 20 µM (active) in test [3]; 20 µM (active) in test [4]; 3.09 µM (active) in test [11]. The outcome in [5], in [6], in test [7], in test [8], in test [9] and in [10] was inactive. In addition, the outcome in [12], in [13], in [14], in test [15], in test [16] and in [17] was inactive. For the same molecule, the outcome in [18] and in test [19] was inactive.

As for `O=C(O)C=CC(F)(C(F)(F)F)C(F)(F)F`, the result in test [1], in test [2], in [20], in [3], in test [4] and in [5] was inactive. For the same molecule, the result in test [7], in [8], in test [9], in test [10], in test [11] and in [12] was inactive. Moreover, the result in test [13], in test [14], in test [15], in test [16], in test [17] and in test [18] was inactive. Also, in test [19], the result was inactive.

`COP(=O)(CCC(=O)NCO)OC`: the outcome in test [1], in test [2], in [20], in test [3], in test [4] and in test [5] was inactive. Also, the result in test [7], in test [8], in test [9], in test [10], in test [11] and in [12] was inactive. Also, the outcome in [13], in test [14], in test [15], in [16], in test [17] and in test [18] was inactive. In [19], the outcome was inactive. For the same molecule, the half-maximal activity concentration (AC50) was 1.56 µM (active) in [10] and 0.3 µM (active) in [13].

With `CCNc1nc(Cl)nc(NC(C)(C)C)n1`, the outcome in test [1], in test [2], in test [20], in test [3], in [4] and in [5] was inactive. The outcome in test [6], in test [7], in [8], in test [9], in test [10] and in test [11] was inactive. The result in test [12], in test [13], in test [14], in test [15], in test [16] and in test [18] was inactive. Further, the outcome in test [19] was inactive. Moreover, the half-maximal activity concentration (AC50) in test [17] was 4.52 µM (active).

As for `CCCN(CCC)c1c([N+](=O)[O-])cc(C(C)C)cc1[N+](=O)[O-]`, the result in [1], in [4], in [5], in test [6], in test [7] and in test [8] was inactive. Besides, the result in [9], in test [10], in [11], in test [12], in test [14] and in [16] was inactive. Further, the result in test [18] and in test [19] was inactive. Moreover, the AC50 in test [2] was 20 µM (active); in test [20] it was 5.79 µM (active); in [3], 23.2 µM (active); in test [15], 20 µM (active); in [17] it was 31.7 µM (active).

Regarding `CCOS(=O)(=O)OCC`, the outcome in [1], in test [2], in test [3], in test [4], in test [5] and in test [6] was inactive. For the same molecule, the result in test [7], in [8], in test [9], in [10], in test [11] and in test [12] was inactive. Moreover, the outcome in test [13], in test [14], in [15], in test [16], in test [17] and in test [18] was inactive. For the same molecule, the outcome in test [19] was inactive.

Regarding `O=C(O)C(F)(F)C(F)(F)C(=O)O`, the result in [1], in [2], in test [20], in test [3], in test [4] and in [5] was inactive. The result in [7], in test [8], in test [9], in test [10], in test [11] and in test [12] was inactive. Besides, the outcome in test [13], in test [14], in test [15], in test [16], in test [17] and in test [18] was inactive. The outcome in test [19] was inactive.
